Screening results (PubChem)
Shown are actives, neighbours in structure and some others; about 27% of the full set was active somewhere.
CYP2C19 inhib – human CYP2C19 inhibition | CYP2C19 Supersomes, luciferin-H EGE luminescence, 30 min | actives 21% (n = 96,000) | AID 778 | inhibition, % at 5 µM;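 active = CYP2C19 inhibition above a set limit at 5 µM in the primary screen, cut at about 50% in these data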;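 also: plate controls were negative control wells for no effect and 2.5 mM tranylcypromine positive control for full effect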
CYP2C9 activ – CYP2C9 (human) activation | P11712 | recombinant CYP2C9, luciferin-H conversion, luminescence; stronger effect = higher value; factor 1 = untreated enzyme, 0 = blocked | activation factor at 5 µM | actives 1.4% (n = 96,000);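 active = activation factor of 2 or more for CYP2C9 at a 5 µM dose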;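 also: 0 = sulfaphenazole-blocked wells and 1 = vehicle-only wells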
Target sequence (P11712 whole entry, looked up): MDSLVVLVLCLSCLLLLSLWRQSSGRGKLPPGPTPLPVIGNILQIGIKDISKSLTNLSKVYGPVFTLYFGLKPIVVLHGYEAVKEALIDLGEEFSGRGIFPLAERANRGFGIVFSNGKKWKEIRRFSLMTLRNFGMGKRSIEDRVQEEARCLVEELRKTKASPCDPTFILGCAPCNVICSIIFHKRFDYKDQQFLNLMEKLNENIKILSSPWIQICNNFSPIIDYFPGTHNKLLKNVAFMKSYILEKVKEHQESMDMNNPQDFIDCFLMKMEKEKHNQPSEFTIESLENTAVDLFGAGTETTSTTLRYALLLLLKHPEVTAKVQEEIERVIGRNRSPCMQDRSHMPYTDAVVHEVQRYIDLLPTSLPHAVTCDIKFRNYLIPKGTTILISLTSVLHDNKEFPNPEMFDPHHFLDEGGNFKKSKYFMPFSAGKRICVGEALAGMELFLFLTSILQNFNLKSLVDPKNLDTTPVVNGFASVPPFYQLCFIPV
CYP2C19 activ – increases human CYP2C19 enzyme activity; P33261; recombinant CYP2C19, luciferin-H EGE luminescence; stronger effect = higher value; 0 = fully inhibited enzyme, 1 = untreated enzyme; activation factor at 5 µM; 96,000 tested, under 10 active; AID 1025;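 active = activation factor of at least 2 at 5 µM in the primary screen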;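 also: 0 = wells with 2.5 mM tranylcypromine and 1 = vehicle-only wells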
sEH inh – soluble epoxide hydrolase (human) inhibition | recombinant human sEH enzymatic activity assay | inhibition, % at 2 µM | actives 0.34% (n = 91,000); in the data active = inhibition above about 80%
CYP2C9 inh – inhibitors of human CYP2C9; P11712; CYP2C9 Supersomes, luciferin-H conversion, luminescence; inhibition, % at 5 µM; actives 20% (n = 96,000);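 active = blocking of liver enzyme CYP2C9 beyond about 50% at 5 µM, limit read from the data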
sEH activator – soluble epoxide hydrolase (human) activation | P34913 | AID 717 | purified human sEH enzymatic activity, activator screen | activation, % at 2 µM | actives 0.04% (n = 91,000); in the data active = activation above about 37%
Active calls of the source: *.

Screening Cc1noc2c1C(c1ccc(N(C)C)cc1)C1=C(CC(C)(C)CC1=O)N2 (stereo unspecified) returned CYP2C19 inhib 76*, CYP2C9 activ 0.8, CYP2C19 activ 0.2, sEH inh 12, CYP2C9 inh 20 and sEH activator -13.
`Cc1ccc(-c2csc(=S)n2CC(=O)OCC(=O)NC(C)C(C)C)cc1` (stereo unspecified) gave CYP2C19 inhib 42, CYP2C9 activ 0.3, CYP2C19 activ 0.6 and CYP2C9 inh 69*.
Screening COc1cccc(C(=O)Oc2c(CN3CCOCC3)cc(Cl)c3cccnc23)c1 returned CYP2C19 inhib 63*, CYP2C9 activ 0.1, CYP2C19 activ 0.4, sEH inh 3, CYP2C9 inh 91* and sEH activator -2.
For COc1ccccc1N(CC(=O)NCCc1ccccc1)S(C)(=O)=O the results were CYP2C19 inhib 38, CYP2C9 activ 0.8, CYP2C19 activ 0.6, sEH inh 4, CYP2C9 inh 18 and sEH activator -6.
`Cc1ccc(S(=O)(=O)N2CN(Cc3ccco3)c3nc4ccccc4nc32)cc1C` gave CYP2C19 inhib 68*, CYP2C9 activ 0.2, CYP2C19 activ 0.3, sEH inh 0, CYP2C9 inh 84* and sEH activator -3.
For O=C(NCCc1ccccc1)C1CCCN1C(=O)Nc1ccc(F)cc1 (stereo unspecified) the results were CYP2C19 inhib 20, CYP2C9 activ 0.9, CYP2C19 activ 0.8 and CYP2C9 inh 7.
`CCc1cccc(NC(=O)c2ccc(NS(=O)(=O)c3c(C)noc3C)cc2)c1` gave CYP2C19 inhib 7, CYP2C9 activ 0.5, CYP2C19 activ 0.9, sEH inh 24, CYP2C9 inh 51* and sEH activator -22.
For Cc1ccc(C(=O)CSc2nnc(-c3ccco3)n2Cc2ccccc2)cc1 the results were CYP2C19 inhib 58*, CYP2C9 activ 0.4, CYP2C19 activ 0.4, sEH inh -2, CYP2C9 inh 62* and sEH activator 2.
Cc1ccc(S(=O)(=O)N2CCC(C(N)=O)CC2)c(C)c1C was read as CYP2C19 inhib 29, CYP2C9 activ 1.2, CYP2C19 activ 0.7, sEH inh -3, CYP2C9 inh -23 and sEH activator 4.
Screening COc1ccc(S(=O)(=O)n2c(CCN3CCOCC3)nc3ccccc32)cc1 returned CYP2C19 inhib 13, CYP2C9 activ 1.7, CYP2C19 activ 0.9 and CYP2C9 inh -67.
Screening COc1ccc(S(=O)(=O)N(CC(=O)N/N=C/c2cccs2)c2cc(C)cc(C)c2)cc1OC returned CYP2C19 inhib 53*, CYP2C9 activ 0.4, CYP2C19 activ 0.5, sEH inh 0, CYP2C9 inh 60* and sEH activator -2.
CCOC(=O)N1CCN(C(=O)C2CCC(C(=O)N3CCN(C(=O)OCC)CC3)CC2)CC1 (stereo unspecified) was read as sEH inh -18 and sEH activator 18.
CCn1c(=O)cc(SCC(=O)Nc2ccc3c(c2)OCO3)c2ccccc21 was read as CYP2C19 inhib 71*, CYP2C9 activ 1.2, CYP2C19 activ 0.3, sEH inh 16, CYP2C9 inh -17 and sEH activator -17.
For Cc1cccn2cc(CCNS(=O)(=O)c3ccc4c(c3)OCCO4)nc12 the results were CYP2C19 inhib 42, CYP2C9 activ 1.3, CYP2C19 activ 0.6, sEH inh -1, CYP2C9 inh -27 and sEH activator 0.
For CN1CCN(C(=O)Cn2c(=O)oc3cc(S(=O)(=O)NCc4ccccc4)ccc32)CC1 the results were CYP2C19 inhib 13, CYP2C9 activ 0.5, CYP2C19 activ 0.9, sEH inh 6, CYP2C9 inh 50* and sEH activator -7.
For Cc1ccccc1Nc1nc(N)nc(CN(C)c2ccccc2)n1 the results were CYP2C19 inhib 32, CYP2C9 activ 0.6, CYP2C19 activ 0.7 and CYP2C9 inh 37.
Screening CCOC(=O)N1CCN(S(=O)(=O)/C=C/c2ccccc2)CC1 returned CYP2C19 inhib 85*, CYP2C9 activ 1.1, CYP2C19 activ 0.1, sEH inh 9, CYP2C9 inh -14 and sEH activator -8.
CCc1ccc(OC)c(S(=O)(=O)NCCOc2ccccc2)c1 was read as CYP2C19 inhib 75*, CYP2C9 activ 0.8, CYP2C19 activ 0.2, sEH inh 1, CYP2C9 inh 15 and sEH activator 2.
CC1(C)Cc2nc3sc4c(=O)n(CC(=O)NCc5ccccc5)cnc4c3cc2CO1 was read as CYP2C19 inhib 8, CYP2C9 activ 0.6, CYP2C19 activ 0.9, sEH inh 2, CYP2C9 inh 43 and sEH activator -2.
CN1/C(=C\C(=O)c2ccco2)C(C)(C)c2ccccc21 was read as CYP2C19 inhib 25, CYP2C9 activ 0.4, CYP2C19 activ 0.8, sEH inh -24, CYP2C9 inh 56* and sEH activator 23.
COC(=O)CCC(=O)c1oc2ccccc2c1NC(=O)CCCN1C(=O)c2ccccc2C1=O was read as CYP2C19 inhib 12, CYP2C9 activ 0.5, CYP2C19 activ 0.9, sEH inh 7, CYP2C9 inh 48 and sEH activator -8.
Screening Cc1cc(C(C)(C)C)ccc1OCCn1ccnc1 returned CYP2C19 inhib 98*, CYP2C9 activ 0.1, CYP2C19 activ 0, sEH inh -15, CYP2C9 inh 94* and sEH activator 9.
Screening COC(=O)c1cn(CC(=O)N2CCCCCC2)c2ccccc12 returned CYP2C19 inhib 92*, CYP2C9 activ 0.8, CYP2C19 activ 0.1, sEH inh 3, CYP2C9 inh 23 and sEH activator 2.
`COc1ccc(/C(C)=C(\C#N)C(=O)OC(C)C)cc1OC` gave sEH inh -6 and sEH activator 10.
`Cn1c(Cl)cnc1C(O)c1ccccc1` (stereo unspecified) gave CYP2C19 inhib 12, CYP2C9 activ 0.9, CYP2C19 activ 0.9, sEH inh 10, CYP2C9 inh 8 and sEH activator -10.
Screening CN(C(=O)c1coc(=O)c2ccccc12)c1ccc(F)cc1 returned CYP2C19 inhib 25, CYP2C9 activ 0.4, CYP2C19 activ 0.8 and CYP2C9 inh 59*.
Screening CC(C)c1ccc(C2CC(=O)N3CN(Cc4ccco4)CSC3=C2C#N)cc1 (stereo unspecified) returned CYP2C19 inhib 28, CYP2C9 activ 0.3, CYP2C19 activ 0.7, sEH inh 12, CYP2C9 inh 73* and sEH activator -13.
Cc1n[nH]c(=S)n1/N=C/c1ccccc1OCc1ccc(Cl)cc1 was read as CYP2C19 inhib -22, CYP2C9 activ 0.9, CYP2C19 activ 1.2, sEH inh 9, CYP2C9 inh 11 and sEH activator -10.
`COc1ccc(C2=NOC(C(=O)N3CCCCCC3)C2)cc1OC` (stereo unspecified) gave CYP2C19 inhib -1, CYP2C9 activ 1.1, CYP2C19 activ 1, sEH inh 16, CYP2C9 inh -5 and sEH activator -15.
